Reference: PubChem BioAssay (EPA / NIEHS)
Results filed as inconclusive are left out. Active and inactive are the calls of the source. How the source made its calls: active means hit-call score of the fitted dose curve at least 0.9, where 1 is the maximum; inconclusive means response in the unintended direction; inactive means score below 0.9.

Experiments:
[1] = target: human CYP1A2, CYP1A2 (gene 1544) (UniProt P05177); test: NVS_ADME_hCYP1A2: NovaScreen (NVS) CYP450-related Enzyme Activity (ADME) Assay for human CYP1A2 (AID 2283102)
human CYP1A2, CYP1A2 (gene 1544), sequence (P05177 whole entry, looked up): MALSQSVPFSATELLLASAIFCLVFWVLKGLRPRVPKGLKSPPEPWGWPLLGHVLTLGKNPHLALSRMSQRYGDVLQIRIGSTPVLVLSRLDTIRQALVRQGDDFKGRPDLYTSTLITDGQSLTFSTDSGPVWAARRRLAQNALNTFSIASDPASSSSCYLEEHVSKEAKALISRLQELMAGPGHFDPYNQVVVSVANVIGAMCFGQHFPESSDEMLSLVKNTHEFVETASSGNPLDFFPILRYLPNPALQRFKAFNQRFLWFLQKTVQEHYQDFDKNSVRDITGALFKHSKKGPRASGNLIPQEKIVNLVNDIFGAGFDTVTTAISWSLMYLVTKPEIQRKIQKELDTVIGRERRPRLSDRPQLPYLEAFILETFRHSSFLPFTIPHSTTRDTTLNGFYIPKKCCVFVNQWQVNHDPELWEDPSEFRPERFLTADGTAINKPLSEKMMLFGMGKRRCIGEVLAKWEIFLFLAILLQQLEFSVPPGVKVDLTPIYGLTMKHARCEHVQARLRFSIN
Procedure, shortened: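 Fluorescence-intensity enzyme activity read-out, taken 0.5 h post-dosing, using insect-cell-derived recombinant CYP1A2 and specific fluorescent substrate. Acetonitrile served as negative control/baseline. Single-concentration duplicate screen at 10 uM, then concentration-response follow-up.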

[2] = target: rat CYP2C11, Cyp2c11 (gene 29277) (UniProt P08683); test: NVS_ADME_rCYP2C11: NovaScreen (NVS) CYP450-related Enzyme Activity (ADME) Assay for rat CYP2C11 (AID 2283118)
rat CYP2C11, Cyp2c11 (gene 29277), sequence (P08683 whole entry, looked up): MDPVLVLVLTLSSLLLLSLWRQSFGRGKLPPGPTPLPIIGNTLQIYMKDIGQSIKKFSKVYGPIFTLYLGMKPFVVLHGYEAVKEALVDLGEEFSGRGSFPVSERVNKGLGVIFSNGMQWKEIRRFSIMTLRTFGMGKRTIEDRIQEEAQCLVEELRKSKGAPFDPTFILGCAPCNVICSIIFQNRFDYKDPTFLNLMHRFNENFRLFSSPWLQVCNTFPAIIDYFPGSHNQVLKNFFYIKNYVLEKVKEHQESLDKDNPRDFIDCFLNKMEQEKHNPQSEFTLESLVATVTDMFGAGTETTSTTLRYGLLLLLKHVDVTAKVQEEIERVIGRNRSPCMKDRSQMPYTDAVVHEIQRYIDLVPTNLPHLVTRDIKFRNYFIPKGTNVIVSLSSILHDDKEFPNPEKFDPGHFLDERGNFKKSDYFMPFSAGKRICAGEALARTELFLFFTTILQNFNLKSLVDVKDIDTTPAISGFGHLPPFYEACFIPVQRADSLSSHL
Procedure, shortened: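 Screened first at 10 uM in duplicate, hits followed by concentration-response. Recombinant rat enzyme activity monitored by fluorescence 0.33 h post-dosing, normalised to acetonitrile negative control.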

[3] = target: human Esterase Plasma (ES), BCHE (gene 590) (UniProt P06276); test: NVS_ENZ_hES: NovaScreen (NVS) Enzymatic Assay for human Esterase Plasma (ES) (AID 2283157)
human Esterase Plasma (ES), BCHE (gene 590), sequence (P06276 whole entry, looked up): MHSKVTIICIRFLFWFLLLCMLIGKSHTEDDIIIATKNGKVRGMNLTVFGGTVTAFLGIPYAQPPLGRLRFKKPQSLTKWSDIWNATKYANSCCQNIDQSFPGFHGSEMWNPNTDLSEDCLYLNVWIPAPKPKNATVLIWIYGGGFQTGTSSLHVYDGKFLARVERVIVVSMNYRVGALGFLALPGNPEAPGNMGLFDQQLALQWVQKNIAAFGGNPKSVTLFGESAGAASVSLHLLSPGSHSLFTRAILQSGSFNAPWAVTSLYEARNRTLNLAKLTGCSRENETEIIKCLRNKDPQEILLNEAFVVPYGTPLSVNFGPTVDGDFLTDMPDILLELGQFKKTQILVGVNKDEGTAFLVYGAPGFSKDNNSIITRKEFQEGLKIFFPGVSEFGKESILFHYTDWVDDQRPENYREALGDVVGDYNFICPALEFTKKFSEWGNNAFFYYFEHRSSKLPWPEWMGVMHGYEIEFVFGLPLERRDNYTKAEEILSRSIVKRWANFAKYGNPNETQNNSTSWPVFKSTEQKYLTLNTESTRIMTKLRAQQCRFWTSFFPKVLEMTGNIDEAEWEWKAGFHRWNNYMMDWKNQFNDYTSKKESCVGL
Procedure, shortened: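 Human plasma-derived enzyme, cell-free, colorimetric readout at 0.25 h. Primary screen 25 uM in duplicate; hits (e.g. ≥30% inhibition) rerun singleton up to 50 uM. DMSO = negative control/baseline.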

## Cc1ccc([N+](=O)[O-])cc1N
[1]
  outcome: inactive

## CCOC(=O)C1=NOC(c2ccccc2)(c2ccccc2)C1
[2]
  outcome: inactive

## CC(C)[N+](C)(CCOC(=O)C1c2ccccc2Oc2ccccc21)C(C)C
[3]
  AC50: 2020 nM (active)

## Fc1ccc(Br)cc1
[3]
  outcome: inactive
